PubChem BioAssay AID624252 (National Center for Advancing Translational Sciences (NCATS), 2012)
Some of the results follow. Results filed as inconclusive are left out. Calls of active or inactive are those of the source. The call rests on the fitted dose curve; in most records, active means well fitted cell-killing curve with a large enough effect; inconclusive means small, poorly fitted or top-dose-only effect; inactive means flat fitted curve, though single readings scatter.
On the % scale 0 is the no-effect control and ±100 the full control effect; potency means the concentration at half of the fitted maximal effect.

Assay: qHTS screen for small molecules that inhibit ELG1-dependent DNA repair: Hit Confirmation with Unstimulated Viability Assay;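 further: compound exposure lasted 16 hours before reading; nearly all actives have a fitted effect of over 55% in size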
Conditions: cell viability counter-screen, luminescence; series mostly up to 45.9 µM; activity change, negative = loss of viability: at the top concentration
Source text: Cancer cells divide rapidly compared to normal cells in the body. During cell division, cancer cells need to duplicate their genome by DNA replication. The failure of genome duplication leads to cancer cells' death. Therefore, inhibitors of DNA replication could specifically kill cancer cells. Based on this concept, many chemotherapeutic agents were developed and have been used to treat cancer patients. However, there are a limited number of agents available in the clinical setting, and some of those that do exist have low efficacy and severe side effects. Therefore, if we can find the compounds that effectively block DNA replication either by directly damaging DNA or by inhibiting other cellular mechanisms, the options for cancer treatment will be broadened. With this in mind, we developed a quantitative high-throughput ELG1-luciferase reporter gene assay. Small molecules that specifically block ELG1 function in response to DNA damage can be identified by monitoring the suppression of luciferase activity. Since ELG1 defines a pathway for repairing DNA damage, agents blocking ELG1 function can be used to sensitize cancer cells to chemotherapeutic agents whose mechanism of action involves the induction of DNA damage.
NIH Molecular Libraries Probe Production Network [MLPCN]
NIH Chemical Genomics Center [NCGC]
Assay Provider: Kyungjae Myung, NHGRI, NIH
For genotoxicity screening, 2,000 cells in 4 uL/well were dispensed into white, solid-bottom 1536-well plates using a solenoid-based dispenser. 23 nL compound or DMSO vehicle were added by a pin tool, the plates were incubated 16 hr at 37 °C and 5% CO2. 5 ul ONE-Glo (Promega) was then added to each plate and following a 30 min incubation at room temperature, luciferase activity was quantified on a ViewLux CCD-based plate reader.
In the case of `NC(=O)c1sc2nc3c(c(-c4ccccc4)c2c1N)CCC3`, the “activity change, negative = loss of viability” value is reported as -9.78% (inactive).
With `CCc1ccc(N(CC)c2ncnc3nc[nH]c23)cc1` the “activity change, negative = loss of viability” value was -6.97% (inactive).
With `O=C(Nn1c(SCc2ccc([N+](=O)[O-])cc2)nc2ccccc2c1=O)c1ccc(F)cc1` the “activity change, negative = loss of viability” value was -4.1% (inactive).
In the case of `CS(=O)c1ccc(/C=C2\C=Cc3ccccc32)cc1` (stereo not given), the “activity change, negative = loss of viability” value is reported as -2.21% (inactive).
With `CN(CC1CCCO1)S(=O)(=O)c1ccc(C(=O)Nc2ccc(F)cc2)cc1` (stereo not given) the “activity change, negative = loss of viability” value was -7.82% (inactive).
With `Cc1ccccc1NC(=O)CSc1nc2ccc(Nc3nc(N4CCOCC4)nc(N4CCOCC4)n3)cc2s1` the “activity change, negative = loss of viability” value was -11.1% (inactive).
With `CC(=O)c1c(C)n(-c2ccc(C)cc2)c2ccc(O)cc12` the “activity change, negative = loss of viability” value was -1.71% (inactive).
With `CS(=O)(=O)c1ccc2nc(NC(=O)C3CCCCC3)sc2c1` the “activity change, negative = loss of viability” value was -2.4% (inactive).
In the case of `Cc1nnc(N/N=C/c2ccccn2)[nH]c1=O`, the “activity change, negative = loss of viability” value is reported as -9.82% (inactive).
In the case of `CN(C)c1ccnc2sc3c(=O)n(Cc4ccccc4)cnc3c12`, the “activity change, negative = loss of viability” value is reported as -1.4% (inactive).
In the case of `Cc1ccc(Nc2nc(N3CCOCC3)nc(N3CCOCC3)n2)cc1Cl`, the “activity change, negative = loss of viability” value is reported as -6.73% (inactive).
With `COc1ccc(-c2cc(C(=O)N(C)CC(=O)Nc3ccccc3Cl)c3ccccc3n2)cc1OC` the “activity change, negative = loss of viability” value was -15.8% (inactive).
With `Cc1ccc(C)c(S(=O)(=O)N2CCN(c3ncnc4sccc34)CC2)c1` the Potency was 6.28 µM (active).
With `CC(=O)N1CCc2cc(Br)cc(S(=O)(=O)CCC(=O)Nc3c(C)n(C)n(-c4ccccc4)c3=O)c21` the “activity change, negative = loss of viability” value was -1.72% (inactive).
For `COc1ccc(-c2nn(-c3ccccc3)cc2/C=C\C(=O)N2CCOCC2)cc1[N+](=O)[O-]`, the “activity change, negative = loss of viability” value was 6.03% (inactive).
For `CC12CCC(C(=O)N3CCN(c4ncccn4)CC3)(c3nc4ccccc4nc31)C2(C)C` (stereo not given), the “activity change, negative = loss of viability” value was -9.41% (inactive).
With `Nc1nnc(SCC(=O)Nc2ccc3nc(SCC(=O)Nc4ccccc4)sc3c2)s1` the “activity change, negative = loss of viability” value was -15% (inactive).
With `OCCCNc1nccc(-c2cc(Nc3cccc(Cl)c3)ncn2)n1` the Potency was 9.97 µM (active).
In the case of `COc1ccc(NC(=O)C2CCC(CNc3c(N4CCCCC4)c(=O)c3=O)CC2)c(OC)c1` (stereo not given), the Potency is reported as 25 µM (active).
With `COc1ccc(NC(C)=O)cc1NC(=O)CN1CCN(C2c3ccccc3-c3ccccc32)CC1` the “activity change, negative = loss of viability” value was -13.3% (inactive).
